Compound activity deposited in PubChem BioAssay by National Center for Advancing Translational Sciences (NCATS).
Hits are enriched below; roughly 19% of the tested compounds scored in any of these assays.
HT1080NT lethal: kills 2HG-producing HT-1080-NT fibrosarcoma cells | HT-1080-NT fibrosarcoma viability, CellTiter-Glo ATP luminescence, 48 h | Potency, µM (series often up to 46.1 µM), inactives show at the highest dose activity, negative = less viability, usual class: cytotoxic | 1.6% of 360,000 active | AID 686970;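 note: NT is the 2HG producing partner of a matched IDH1 knockdown line; potency is the fitted concentration of half-maximal effect; 0% = DMSO-treated cells and -100% = media-only wells without cells; nearly all actives have a fitted effect of over 55% in size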
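HT-1080-NT; 750 cells/well; 5% FBS RPMI; 48 h compound, 37 degrees C; CellTiter-Glo luminescence; curve fitting and curve-class assignment.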
DT40 TDP1 CPT: DT40-hTDP1 cell growth loss with CPT; chicken DT40 Tdp1-/-;hTDP1 cells + 20 nM CPT, ATP luminescence, 48 h; Potency, µM (top dose mostly 46.2 µM), inactives show top-dose activity change, negative = growth inhibition, hits mostly inhibitors; 12% of 420,000 active; AID 686979; note: potency is the fitted concentration of half-maximal effect; nearly all actives have a fitted effect of over 55% in size
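Chicken DT40 Tdp1-/- cells stably complemented with human TDP1 were seeded at 400 cells/well in medium containing 20 nM camptothecin, exposed to pin-transferred compounds, and grown at 37 °C for at least 48 hr. Viability was read as ATP luminescence.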
HT1080 IDH1KD tx: toxicity to HT-1080 IDH1 knockdown cells (counter line). Potency, µM (titrated, usually from 46.1 µM), for the others: at the highest dose activity, negative = toxicity, actives largely listed as cytotoxic. AID 686971. HT-1080 IDH1 knockdown viability, ATP luminescence, 48 h. 2% of 360,000 active;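 note: potency is the fitted concentration of half-maximal effect; 0% = DMSO wells and -100% = cell-free medium wells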
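In this qHTS, HT-1080 cells depleted of IDH1 are exposed for 48 h at 37 °C to compound titrations. Toxicity is scored from CellTiter-Glo luminescence, with DMSO as full viability and medium alone as none.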
IL-1B inflam inh: inflammasome signaling inhibition, IL-1 beta readout; THP-1 LPS/ATP IL-1B secretion, AlphaLISA, 16 h; active compounds read low; activity change, % at 57.5 µM; 4.7% of 360,000 active; in the data active = activity change below about -50%; inconclusive = mostly about -30% to -49%
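THP-1 cells pretreated 1 hr with compounds (up to 57.5 uM final), then stimulated with LPS (250 ng/mL final) plus ATP (1.25 mM final); secreted IL-1B measured by AlphaLISA after 16 hr, decreased signal indicating inhibition.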
DT40 TDP1 no CPT: qHTS for Inhibitors of human tyrosyl-DNA phosphodiesterase 1 (TDP1): qHTS in cells in absence of CPT | 15% of 420,000 active | Potency, µM (doses to about 46.2 µM), inactives show at the highest dose activity change, negative = growth inhibition, hits mostly inhibitors | DT40 Tdp1-/- hTDP1 cells, no CPT, ATP luminescence, 48 h; note: potency is the fitted concentration of half-maximal effect; nearly all actives have a fitted effect of over 55% in size
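Growth kinetics read by CellTiter-Glo luminescence after ≥48 hr at 37 °C. Cells: DT40 Tdp1-/- stably carrying human TDP1, 400 per well, compound exposure in the absence of CPT (DMSO vehicle).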
ELG1 DNA repair: blocks ELG1-dependent DNA repair in HEK293T cells. HEK293T ELG1-luciferase reporter, luminescence, 16 h; DNA damage induced by 5-fluorouridine. Potency, µM (titrated, usually from 46.1 µM), for the others: at the top dose activity change, negative = inhibition, hits mostly inhibitors. 2.3% of 330,000 active; note: potency is the fitted concentration of half-maximal effect; nearly all actives have a fitted effect of over 55% in size
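DMSO vehicle served as the neutral condition. Each well held 2,000 cells given 5-fluorouridine plus compound; after 16 hr at 37 °C/5% CO2, ONE-Glo was added and luciferase measured 30 min later.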
Active calls of the source: *; ? = inconclusive; nt = no result shown. Unless noted, calls come from the whole dose curve; as a rule, active = well fitted curve in the direction sought with a large enough effect; inconclusive = small, poorly fitted or top-dose-only effect, or another doubt; inactive = no such curve, though single readings can be large; an effect the other way counts as inactive or inconclusive. Unless noted, % is set by controls: 0 for no effect and ±100 for the full control effect.

SMILES	HT1080NT lethal	DT40 TDP1 CPT	HT1080 IDH1KD tx	IL-1B inflam inh	DT40 TDP1 no CPT	ELG1 DNA repair
CC1C(=O)N2CCCc3cc(NC(=O)C(=O)NCCc4ccc(F)cc4)cc1c32 (configuration not stated)	18µM*	?	21µM*	13	?	?
CCCCN1C2CCCC1CC(NC(=O)c1cccc(OC)c1)C2 (configuration not stated)	0%	-3%	18%	-6	-4%	12%
CC(=O)Nc1cc(-c2ccc(F)cc2)cn2c(-c3ccc(S(C)(=O)=O)cc3)cnc12	-22%	?	0%	0	16µM*	nt
COc1ccc(CN2C(=O)C(CC(C)C)Nc3ncnc(N4CCOCC4)c32)cc1 (configuration not stated)	2%	3%	1%	14	-9%	11%
COc1ccc(CN2C[C@@H](CO)O[C@@H](n3cnc4c(NC5CC5)ncnc43)C2)cc1	3%	?	8%	-4	?	nt
O=C(NCc1ccco1)c1cc2nc(-c3ccc4c(c3)OCO4)cc(C(F)(F)F)n2n1	2%	?	-2%	-15	18µM*	?
COc1ccccc1N(C)S(=O)(=O)c1ccc(C(=O)NC2CCCCC2)cc1	-2%	15µM*	-12%	-21	?	23µM*
CCOc1ccc(-n2c(SCC(=O)N3CCC(C)CC3)nc3c([nH]c4ccccc43)c2=O)cc1	nt	2.1µM*	nt	nt	5.2µM*	nt
Cc1cc(Cl)ccc1-c1nc(NCc2ccccc2)nc2ccsc12	?	?	?	0	?	nt
CC/C(C)=N/Nc1cccc([N+](=O)[O-])c1	?	-23%	9.2µM*	0	5%	6%
Cc1cccc(NC(=O)C(=O)NCC(c2ccc3c(c2)OCO3)N2CCN(c3ccccc3)CC2)c1 (configuration not stated)	nt	-27%	nt	nt	-6%	nt
COc1ccc(N=N/C(=C\O)C(=O)c2cccs2)cc1	0%	0%	-6%	-81*	?	?
O=C(NC1CCCC1)c1cc2nc(-c3ccccc3)cc(-c3ccccc3)n2n1	0%	?	7%	28	?	?
CCCOC(c1ccccc1)(c1ccc(C(F)(F)F)cc1)C(Oc1nc(C)cc(C)n1)C(=O)O (configuration not stated)	?	18µM*	?	27	21µM*	-15%
O=C(CCNc1cccc(F)c1)c1cccc([N+](=O)[O-])c1	?	5.8µM*	?	-86*	4.1µM*	-2%
Cc1ccc(-c2cn3c(n2)sc2cc(C(=O)NC(C)C45CC6CC(CC(C6)C4)C5)ccc23)cc1 (configuration not stated)	nt	-15%	nt	nt	-21%	nt
CCOc1ccc(-n2c(C)c3c(C)nnc(C)c3c2C)cc1	-9%	2.9µM*	-31%	44	2.1µM*	nt
Nc1ccc(-c2cc(-c3cccc(N)c3)nc(-c3ccccc3)n2)cc1	0%	22%	3%	10	-28%	?
CCc1nc2ccc(C(=O)N3CCN(C(C)=O)CC3)cn2c1N(C)C(=O)c1cccc(OC)c1	27%	-1%	2%	23	0%	nt
Nc1[nH]n2c(=O)cc(-c3ccccc3)nc2c1N=Nc1ccccc1	?	3.3µM*	?	0	5.2µM*	6%
O=C(c1ccc2c3c(cccc13)CC2)C1CCCN(C(=O)c2cccnc2)C1 (configuration not stated)	-1%	12µM*	-8%	1	21µM*	?
O=C(Nc1ccccc1)C1=C[C@@H](c2ccc(C(F)(F)F)cc2)C[C@@H](OCc2ccc(CO)cc2)O1	?	23µM*	-27%	-22	18µM*	?
CCOC(=O)c1c(C)[nH]c(C)c1S(=O)(=O)N1c2ccccc2CC1C (configuration not stated)	-7%	?	-1%	9	?	6%
S=c1nc(Cc2ccccc2)[nH]c2ccccc12	9%	26µM*	-1%	24	?	?
